The nature of assay [1]: Quantitative High-Throughput drug screen in 47 multiple myeloma cell lines against the NCATS MIPE library collection: MM1S_ATCC cell viability assay (AID 1918980). Further: nearly all actives have a fitted effect of over 45% in size. Summed up: (§1)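 MIPE 4.0 approved/investigational drugs; 500 cells/well; 48 h 37 °C humidified 5% CO2; CTG luminescence readout; DMSO = 100%, media = 0% viability.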
Assay [2] can be described thus: Quantitative High-Throughput drug screen in 47 multiple myeloma cell lines against the NCATS MIPE library collection: MM1R_ATCC cell viability assay (AID 1918981). Further: nearly all actives have a fitted effect of over 35% in size. Summed up:
as §1

A short description of assay [3]: Quantitative High-Throughput drug screen in 47 multiple myeloma cell lines against the NCATS MIPE library collection: LP1_DSMZ cell viability assay (AID 1918982). Further: nearly all actives have a fitted effect of over 35% in size. In outline: as §1
Assay [4] is described as follows: Quantitative High-Throughput drug screen in 47 multiple myeloma cell lines against the NCATS MIPE library collection: KMS28PE_JCRB cell viability assay (AID 1918983). Further: nearly all actives have a fitted effect of over 35% in size. Summed up:
as §1

Assay [5] is described as follows: Quantitative High-Throughput drug screen in 47 multiple myeloma cell lines against the NCATS MIPE library collection: L363_DSMZ cell viability assay (AID 1918984). Further: nearly all actives have a fitted effect of over 40% in size. Summed up:
as §1

Assay [6] is described as follows: Quantitative High-Throughput drug screen in 47 multiple myeloma cell lines against the NCATS MIPE library collection: KMS34_JCRB cell viability assay (AID 1918985). Further: nearly all actives have a fitted effect of over 40% in size. In outline:
as §1

Assay [7] can be described thus: Quantitative High-Throughput drug screen in 47 multiple myeloma cell lines against the NCATS MIPE library collection: OCIMY7_PLB cell viability assay (AID 1918987). Further: nearly all actives have a fitted effect of over 65% in size. The note with it: OCI-MY7 myeloma viability, CellTiter-Glo ATP, 48 h; viability (% of DMSO): at 45.8 µM (top of the series). Summed up: as §1
Assay [8] is described as follows: Quantitative High-Throughput drug screen in 47 multiple myeloma cell lines against the NCATS MIPE library collection: OPM1_PLB cell viability assay (AID 1918989). Further: nearly all actives have a fitted effect of over 40% in size. In outline:
as §1

Assay [9] in a line: Quantitative High-Throughput drug screen in 47 multiple myeloma cell lines against the NCATS MIPE library collection: SKMM1_PLB cell viability assay (AID 1919863). Further: nearly all actives have a fitted effect of over 35% in size. The note with it: SKMM1 myeloma viability, CellTiter-Glo ATP, 48 h; viability: hits give low values. In outline:
as §1

The nature of assay [10]: Quantitative High-Throughput drug screen in 47 multiple myeloma cell lines against the NCATS MIPE library collection: OCIMY5_PLB cell viability assay (AID 1918988). Further: nearly all actives have a fitted effect of over 65% in size. Summed up: as §1

The structures appear in SMILES notation. Results filed as inconclusive are left out. A number with no mark means an inactive call. The source made the active and inactive calls. The call rests on the fitted dose curve; in most records, active means well fitted cell-killing curve with a large enough effect; inconclusive means small, poorly fitted or top-dose-only effect, or effect the other way; inactive means no such curve, though single readings can be large or run the other way. Non-standard residues stand in square brackets, D forms with d. Residues, ends and D or L forms follow the SMILES beside them. *: point of attachment. Nva = CCC[C@H](N)C(=O)O; Cbz = O=C(OCc1ccccc1)*
Potency means the concentration at half of the fitted maximal effect.

As to `CCc1ccc(C(=O)Nc2cc(CN3CCN(C)CC3)cc(C(F)(F)F)c2)cc1C#Cc1cnc2ccnn2c1`, the Potency was 16600 nM (active) in assay [1]; 18700 nM (active) in assay [2]; 16600 nM (active) in [3]; 16600 nM (active) in [4]; 6620 nM (active) in assay [5]; 10500 nM (active) in [6]. Moreover, the Potency in assay [7] is 1870 nM (active); in assay [8], 7430 nM (active); in assay [9] it was 16600 nM (active).

Turning to `COc1cccc2c1C(=O)c1c(O)c3c(c(O)c1C2=O)C[C@@](O)(C(C)=O)C[C@H]3O[C@H]1C[C@H](N)[C@H](O)[C@H](C)O1`, the Potency in [1] is 46.9 nM (active); in [2], 26.4 nM (active); in assay [3] it was 209 nM (active); in assay [4] it was 83.3 nM (active); in assay [5] it was 118 nM (active); in [7], 418 nM (active). Moreover, the Potency in assay [10] is 46.9 nM (active); in [8], 105 nM (active); in assay [9] it was 166 nM (active).

Turning to `COc1ccc(C=Cc2cc(OC)c(OC)c(OC)c2)cc1NC(=O)[C@H](N)CO`, the Potency in assay [1] is 20.9 nM (active); in assay [2] it was 14.8 nM (active); in assay [3] it was 1.7 nM (active); in assay [4], 9.3 nM (active); in assay [5] it was 9.3 nM (active); in assay [6], 4.2 nM (active). Also, the Potency was 1 nM (active) in [7], 1 nM (active) in assay [8] and 5.9 nM (active) in assay [9].

Consider `FC(F)c1nc2ccccc2n1-c1nc(N2CCOCC2)nc(N2CCOCC2)n1`, for which the Potency in assay [1] is 590 nM (active); in [2], 743 nM (active); in assay [3] it was 20.9 nM (active); in assay [4] it was 418 nM (active); in assay [6] it was 1320 nM (active); in assay [7], 372 nM (active). Also, the results for the Potency in assay [10], in assay [8] and in assay [9] were 1320 nM (active), 469 nM (active) and 1480 nM (active), respectively.

On to `CC[C@]12C=CCN3CC[C@@]4(c5cc([C@@]6(C(=O)OC)C[C@H]7C[C@@H](C(C)(F)F)CN(Cc8c6[nH]c6ccccc86)C7)c(OC)cc5N(C)[C@H]4[C@@](O)(C(=O)OC)[C@H]1OC(C)=O)[C@@H]32`, for which the Potency was 148 nM (active) in assay [1]; 469 nM (active) in [2]; 20.9 nM (active) in assay [3]; 4.7 nM (active) in [4]; 5.9 nM (active) in assay [6]; 1 nM (active) in [7]. In addition, the Potency in assay [10] is 1.9 nM (active); in [8] it was 16.6 nM (active); in assay [9], 9.3 nM (active).

Usually viability stands for a read-out of living cells in per cent, often relative to untreated cells. As to `CON=C(C(=O)N[C@@H]1C(=O)N2C(C(=O)O)=C(Cn3ccc(=N)n3CCO)CS[C@H]12)c1csc(N)n1`, the Potency entry in assay [1], in [2], in [3], in [4], in [5] and in assay [6] was “inactive” each time. For the same compound, the Potency entry in [10] was “inactive”. Moreover, in assay [9], the viability is 112%.

As for `CCN(CC)CCNC(=O)c1c(C)[nH]c(C=C2C(=O)Nc3ccc(F)cc32)c1C`, the Potency in assay [1] was 4810 nM (active); in assay [2], 3030 nM (active); in assay [3] it was 30300 nM (active); in assay [4], 5400 nM (active); in assay [5], 540 nM (active); in assay [6], 6050 nM (active). Also, the results for the Potency in [7], in assay [8] and in assay [9] were 171 nM (active), 1520 nM (active) and 27000 nM (active), respectively.

Consider `OCc1ccccc1O[C@@H]1O[C@H](CO)[C@H](O)[C@H](O)[C@H]1O`, for which the values for the Potency in [1] and in assay [7] were 20900 nM (active) and 26400 nM (active), respectively. Besides, the Potency entry in assay [2], in assay [3], in assay [4], in [5] and in [6] was “inactive” each time. Moreover, in [9], the viability was 130%.

`COc1cccc2c1C(=O)c1c(O)c3c(c(O)c1C2=O)C[C@@](O)(C(=O)CO)C[C@@H]3O[C@H]1C[C@H](N)[C@H](OC2CCCCO2)[C@H](C)O1` (some centres undefined): the Potency in assay [1] was 132 nM (active); in [2], 296 nM (active); in assay [3], 18700 nM (active); in [4] it was 2640 nM (active); in assay [6], 2640 nM (active); in assay [10], 2090 nM (active). Also, the Potency in assay [8] was 16600 nM (active); in assay [9], 2640 nM (active). Further, the Potency entry in assay [5] was “inactive”.

Consider `CCC[C@@H](C=O)NC(=O)[C@H](CC(C)C)NC(=O)[C@H](CC(C)C)NC(=O)OCc1ccccc1` (Cbz-Leu-Leu-[Nva]-aldehyde), for which the Potency is 418 nM (active) in assay [1]; 743 nM (active) in [2]; 1320 nM (active) in assay [3]; 662 nM (active) in assay [4]; 743 nM (active) in [6]; 372 nM (active) in assay [7]. Further, the Potency is 590 nM (active) in [8] and 1870 nM (active) in [9].

In the case of `CN(C)CCN1C(=O)c2cccc3cc(N)cc(c23)C1=O`, the Potency is 14800 nM (active) in [1]; 9350 nM (active) in assay [2]; 20900 nM (active) in assay [3]; 16600 nM (active) in assay [4]; 16600 nM (active) in [5]; 23500 nM (active) in [6]. Also, the Potency in [9] is 18700 nM (active).

For the compound `CS[C@H]1SC[C@@H]2C(=O)N(C)[C@H](C(C)C)C(=O)OC[C@H](NC(=O)c3cnc4ccccc4n3)C(=O)N[C@H](C)C(=O)N(C)[C@@H]1C(=O)N(C)[C@H](C(C)C)C(=O)OC[C@H](NC(=O)c1cnc3ccccc3n1)C(=O)N[C@H](C)C(=O)N2C`, the Potency was 3 nM (active) in assay [1]; 1.9 nM (active) in assay [2]; 6.6 nM (active) in assay [3]; 3 nM (active) in [4]; 4.7 nM (active) in [6]; 41.8 nM (active) in [7]. Besides, the figures for the Potency in assay [10] and in assay [9] were 2.1 nM (active) and 9.3 nM (active), respectively.

Regarding `Cc1ncc(-c2ccnc(Nc3ccc(S(C)(=O)=O)cc3)n2)n1C(C)C`, the Potency in [1] was 2640 nM (active); in assay [2], 2350 nM (active); in assay [3], 3320 nM (active); in assay [4], 5260 nM (active); in assay [5], 1660 nM (active); in [6] it was 1870 nM (active). For the same compound, the Potency in assay [7] is 833 nM (active); in assay [8] it was 2350 nM (active); in assay [9], 5260 nM (active).

In the case of `C=C1C[C@@]2(O)O[C@@]3(C[C@H]2C(C)C)[C@H](C)CC[C@H]13`, the Potency in assay [1] is 1480 nM (active). Moreover, the Potency entry in assay [2], in assay [3], in assay [4], in assay [6], in assay [10] and in [8] was “inactive” each time. The viability in assay [9] was 114%.

The record behind these values is PubChem BioAssay (NCATS).
